What all share (assay): log2 ratio of Biotin-Ahx-Ub-VS probe labelling (fragment/DMSO); higher = less target engagement (more negative = stronger competition), active = hit call of the paper (q ≤ 0.05, log2 ratio ≤ -1)
What all share (details): compound concentration: 200 uM; treatment time: 3 h

One assay deals with T1, USP19 (UniProt O94966).
T1 sequence (whole entry): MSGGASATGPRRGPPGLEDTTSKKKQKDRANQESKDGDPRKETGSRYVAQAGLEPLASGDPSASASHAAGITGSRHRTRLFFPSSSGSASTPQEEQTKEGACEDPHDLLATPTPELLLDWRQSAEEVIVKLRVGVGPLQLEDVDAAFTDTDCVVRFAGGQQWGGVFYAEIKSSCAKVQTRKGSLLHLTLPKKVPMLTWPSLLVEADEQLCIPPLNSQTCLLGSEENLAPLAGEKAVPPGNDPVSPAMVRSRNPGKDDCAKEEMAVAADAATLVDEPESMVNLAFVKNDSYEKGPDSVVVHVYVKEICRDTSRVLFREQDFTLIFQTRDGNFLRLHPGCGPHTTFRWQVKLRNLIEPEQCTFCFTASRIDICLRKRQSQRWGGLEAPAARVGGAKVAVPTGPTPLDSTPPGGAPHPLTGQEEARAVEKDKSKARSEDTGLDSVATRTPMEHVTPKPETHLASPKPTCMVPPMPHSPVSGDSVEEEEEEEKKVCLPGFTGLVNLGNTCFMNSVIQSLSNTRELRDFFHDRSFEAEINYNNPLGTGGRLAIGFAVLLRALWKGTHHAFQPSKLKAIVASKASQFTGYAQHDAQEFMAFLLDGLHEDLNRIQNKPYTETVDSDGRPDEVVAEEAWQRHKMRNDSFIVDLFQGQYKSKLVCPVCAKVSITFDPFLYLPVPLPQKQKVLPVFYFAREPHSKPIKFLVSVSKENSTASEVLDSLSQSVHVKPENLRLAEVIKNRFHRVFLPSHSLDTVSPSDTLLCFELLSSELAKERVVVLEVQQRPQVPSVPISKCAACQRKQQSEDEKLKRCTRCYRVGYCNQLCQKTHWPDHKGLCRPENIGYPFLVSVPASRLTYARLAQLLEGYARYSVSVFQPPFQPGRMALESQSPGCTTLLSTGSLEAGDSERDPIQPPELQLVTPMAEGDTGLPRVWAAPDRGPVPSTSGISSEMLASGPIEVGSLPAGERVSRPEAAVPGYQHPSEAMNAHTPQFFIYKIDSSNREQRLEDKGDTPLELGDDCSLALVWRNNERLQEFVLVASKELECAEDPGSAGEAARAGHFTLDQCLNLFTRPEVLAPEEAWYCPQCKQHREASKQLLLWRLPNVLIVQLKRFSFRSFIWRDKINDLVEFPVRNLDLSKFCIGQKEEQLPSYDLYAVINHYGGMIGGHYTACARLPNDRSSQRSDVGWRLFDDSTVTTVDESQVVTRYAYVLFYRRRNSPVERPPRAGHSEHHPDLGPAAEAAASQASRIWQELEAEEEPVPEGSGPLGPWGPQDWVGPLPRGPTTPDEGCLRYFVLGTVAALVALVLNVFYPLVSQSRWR
Put shortly:
(§1)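 Values give the average log2 ratio of fragment to vehicle, assessed by unpaired t-test on global-median-normalised Spectronaut label-free quantities. Proteins needed ≥2 unique peptides. HEK293T lysate (495 µg per sample) was treated in triplicate with fragment at 200 µM or vehicle for 3 h and then with Biotin-Ahx-Ub-VS at 0.5 µM final for 1 h. Labelled DUBs were NeutrAvidin-enriched, digested and run by diaPASEF LC-MS/MS.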

A further assay concerns the target T2, USP22 (UniProt Q9UPT9).
T2 sequence (whole entry): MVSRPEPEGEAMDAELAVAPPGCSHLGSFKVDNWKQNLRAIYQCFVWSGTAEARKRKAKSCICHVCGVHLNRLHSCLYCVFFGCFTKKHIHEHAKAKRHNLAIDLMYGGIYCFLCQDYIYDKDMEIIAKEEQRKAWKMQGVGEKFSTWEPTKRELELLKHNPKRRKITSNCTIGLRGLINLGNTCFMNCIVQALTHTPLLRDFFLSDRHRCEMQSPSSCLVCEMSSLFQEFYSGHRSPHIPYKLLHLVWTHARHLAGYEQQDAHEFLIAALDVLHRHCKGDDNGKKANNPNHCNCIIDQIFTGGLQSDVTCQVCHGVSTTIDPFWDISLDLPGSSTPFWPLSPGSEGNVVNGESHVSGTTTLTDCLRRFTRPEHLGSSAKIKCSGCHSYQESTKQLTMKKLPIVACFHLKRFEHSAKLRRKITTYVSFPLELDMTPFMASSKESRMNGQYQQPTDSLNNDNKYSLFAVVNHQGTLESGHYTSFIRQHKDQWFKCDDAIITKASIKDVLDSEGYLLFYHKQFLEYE
Put shortly:
as §1

A further assay concerns the target USP24 (UniProt Q9UPU5). The essentials:
as §1

In a further assay the target is T3, USP25 (UniProt Q9UHP3).
T3 sequence (whole entry): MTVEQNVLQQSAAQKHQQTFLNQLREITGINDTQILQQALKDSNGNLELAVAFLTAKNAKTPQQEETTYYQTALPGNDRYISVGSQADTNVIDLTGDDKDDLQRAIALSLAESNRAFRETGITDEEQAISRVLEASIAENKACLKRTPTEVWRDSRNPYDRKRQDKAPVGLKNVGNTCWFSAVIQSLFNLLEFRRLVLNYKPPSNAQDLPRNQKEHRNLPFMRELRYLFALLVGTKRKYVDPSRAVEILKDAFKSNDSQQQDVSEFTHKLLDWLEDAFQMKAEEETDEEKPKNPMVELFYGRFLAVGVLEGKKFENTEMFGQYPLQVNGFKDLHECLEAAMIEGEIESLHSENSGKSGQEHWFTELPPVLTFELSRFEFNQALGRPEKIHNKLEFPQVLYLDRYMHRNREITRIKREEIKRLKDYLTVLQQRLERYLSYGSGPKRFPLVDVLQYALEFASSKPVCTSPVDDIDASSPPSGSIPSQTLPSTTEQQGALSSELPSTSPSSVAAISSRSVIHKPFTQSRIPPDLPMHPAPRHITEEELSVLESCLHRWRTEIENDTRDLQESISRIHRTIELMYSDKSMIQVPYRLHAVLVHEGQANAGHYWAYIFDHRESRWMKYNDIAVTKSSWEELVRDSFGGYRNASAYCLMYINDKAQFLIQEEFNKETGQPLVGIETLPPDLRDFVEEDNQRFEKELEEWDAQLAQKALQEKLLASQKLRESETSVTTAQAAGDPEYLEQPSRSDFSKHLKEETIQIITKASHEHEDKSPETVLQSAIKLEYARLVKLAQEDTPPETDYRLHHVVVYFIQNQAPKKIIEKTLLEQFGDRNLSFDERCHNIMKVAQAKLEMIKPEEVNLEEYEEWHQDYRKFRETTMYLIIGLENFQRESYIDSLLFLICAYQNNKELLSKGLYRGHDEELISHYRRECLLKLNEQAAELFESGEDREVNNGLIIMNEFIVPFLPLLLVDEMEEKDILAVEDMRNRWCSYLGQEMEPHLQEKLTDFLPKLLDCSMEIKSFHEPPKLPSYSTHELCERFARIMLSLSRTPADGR
Put shortly:
as §1

For the next assay, the target named is T4, USP28 (UniProt Q96RU2).
T4 sequence (whole entry): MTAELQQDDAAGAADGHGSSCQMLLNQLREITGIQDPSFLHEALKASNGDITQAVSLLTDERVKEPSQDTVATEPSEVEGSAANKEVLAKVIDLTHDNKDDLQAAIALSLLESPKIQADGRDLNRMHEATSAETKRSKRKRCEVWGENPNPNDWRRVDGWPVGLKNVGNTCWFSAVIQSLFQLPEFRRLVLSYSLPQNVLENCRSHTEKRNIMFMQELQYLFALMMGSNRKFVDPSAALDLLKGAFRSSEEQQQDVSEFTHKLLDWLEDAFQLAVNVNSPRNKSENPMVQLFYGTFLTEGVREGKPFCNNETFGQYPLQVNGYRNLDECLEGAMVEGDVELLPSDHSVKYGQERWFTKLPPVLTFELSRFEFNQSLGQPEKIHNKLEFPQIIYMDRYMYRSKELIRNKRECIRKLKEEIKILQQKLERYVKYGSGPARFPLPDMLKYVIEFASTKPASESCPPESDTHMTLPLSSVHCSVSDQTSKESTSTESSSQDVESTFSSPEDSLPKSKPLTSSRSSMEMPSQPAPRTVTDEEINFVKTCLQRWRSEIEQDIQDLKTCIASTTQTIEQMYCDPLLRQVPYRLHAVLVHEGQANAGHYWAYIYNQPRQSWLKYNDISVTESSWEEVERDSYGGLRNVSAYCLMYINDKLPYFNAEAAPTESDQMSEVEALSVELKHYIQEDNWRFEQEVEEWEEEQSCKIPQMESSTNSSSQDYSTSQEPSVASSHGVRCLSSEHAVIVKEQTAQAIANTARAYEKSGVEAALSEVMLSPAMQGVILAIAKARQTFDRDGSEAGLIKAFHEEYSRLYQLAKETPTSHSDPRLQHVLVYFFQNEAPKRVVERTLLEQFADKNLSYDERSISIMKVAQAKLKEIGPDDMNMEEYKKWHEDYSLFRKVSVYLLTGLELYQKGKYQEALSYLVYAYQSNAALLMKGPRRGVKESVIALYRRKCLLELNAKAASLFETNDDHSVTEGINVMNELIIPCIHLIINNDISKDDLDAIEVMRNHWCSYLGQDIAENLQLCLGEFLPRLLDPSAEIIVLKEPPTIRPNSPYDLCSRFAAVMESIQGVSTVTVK
Put shortly:
as §1

Values without a mark were called inactive.

Sequence of USP24 (Q9UPU5 whole entry): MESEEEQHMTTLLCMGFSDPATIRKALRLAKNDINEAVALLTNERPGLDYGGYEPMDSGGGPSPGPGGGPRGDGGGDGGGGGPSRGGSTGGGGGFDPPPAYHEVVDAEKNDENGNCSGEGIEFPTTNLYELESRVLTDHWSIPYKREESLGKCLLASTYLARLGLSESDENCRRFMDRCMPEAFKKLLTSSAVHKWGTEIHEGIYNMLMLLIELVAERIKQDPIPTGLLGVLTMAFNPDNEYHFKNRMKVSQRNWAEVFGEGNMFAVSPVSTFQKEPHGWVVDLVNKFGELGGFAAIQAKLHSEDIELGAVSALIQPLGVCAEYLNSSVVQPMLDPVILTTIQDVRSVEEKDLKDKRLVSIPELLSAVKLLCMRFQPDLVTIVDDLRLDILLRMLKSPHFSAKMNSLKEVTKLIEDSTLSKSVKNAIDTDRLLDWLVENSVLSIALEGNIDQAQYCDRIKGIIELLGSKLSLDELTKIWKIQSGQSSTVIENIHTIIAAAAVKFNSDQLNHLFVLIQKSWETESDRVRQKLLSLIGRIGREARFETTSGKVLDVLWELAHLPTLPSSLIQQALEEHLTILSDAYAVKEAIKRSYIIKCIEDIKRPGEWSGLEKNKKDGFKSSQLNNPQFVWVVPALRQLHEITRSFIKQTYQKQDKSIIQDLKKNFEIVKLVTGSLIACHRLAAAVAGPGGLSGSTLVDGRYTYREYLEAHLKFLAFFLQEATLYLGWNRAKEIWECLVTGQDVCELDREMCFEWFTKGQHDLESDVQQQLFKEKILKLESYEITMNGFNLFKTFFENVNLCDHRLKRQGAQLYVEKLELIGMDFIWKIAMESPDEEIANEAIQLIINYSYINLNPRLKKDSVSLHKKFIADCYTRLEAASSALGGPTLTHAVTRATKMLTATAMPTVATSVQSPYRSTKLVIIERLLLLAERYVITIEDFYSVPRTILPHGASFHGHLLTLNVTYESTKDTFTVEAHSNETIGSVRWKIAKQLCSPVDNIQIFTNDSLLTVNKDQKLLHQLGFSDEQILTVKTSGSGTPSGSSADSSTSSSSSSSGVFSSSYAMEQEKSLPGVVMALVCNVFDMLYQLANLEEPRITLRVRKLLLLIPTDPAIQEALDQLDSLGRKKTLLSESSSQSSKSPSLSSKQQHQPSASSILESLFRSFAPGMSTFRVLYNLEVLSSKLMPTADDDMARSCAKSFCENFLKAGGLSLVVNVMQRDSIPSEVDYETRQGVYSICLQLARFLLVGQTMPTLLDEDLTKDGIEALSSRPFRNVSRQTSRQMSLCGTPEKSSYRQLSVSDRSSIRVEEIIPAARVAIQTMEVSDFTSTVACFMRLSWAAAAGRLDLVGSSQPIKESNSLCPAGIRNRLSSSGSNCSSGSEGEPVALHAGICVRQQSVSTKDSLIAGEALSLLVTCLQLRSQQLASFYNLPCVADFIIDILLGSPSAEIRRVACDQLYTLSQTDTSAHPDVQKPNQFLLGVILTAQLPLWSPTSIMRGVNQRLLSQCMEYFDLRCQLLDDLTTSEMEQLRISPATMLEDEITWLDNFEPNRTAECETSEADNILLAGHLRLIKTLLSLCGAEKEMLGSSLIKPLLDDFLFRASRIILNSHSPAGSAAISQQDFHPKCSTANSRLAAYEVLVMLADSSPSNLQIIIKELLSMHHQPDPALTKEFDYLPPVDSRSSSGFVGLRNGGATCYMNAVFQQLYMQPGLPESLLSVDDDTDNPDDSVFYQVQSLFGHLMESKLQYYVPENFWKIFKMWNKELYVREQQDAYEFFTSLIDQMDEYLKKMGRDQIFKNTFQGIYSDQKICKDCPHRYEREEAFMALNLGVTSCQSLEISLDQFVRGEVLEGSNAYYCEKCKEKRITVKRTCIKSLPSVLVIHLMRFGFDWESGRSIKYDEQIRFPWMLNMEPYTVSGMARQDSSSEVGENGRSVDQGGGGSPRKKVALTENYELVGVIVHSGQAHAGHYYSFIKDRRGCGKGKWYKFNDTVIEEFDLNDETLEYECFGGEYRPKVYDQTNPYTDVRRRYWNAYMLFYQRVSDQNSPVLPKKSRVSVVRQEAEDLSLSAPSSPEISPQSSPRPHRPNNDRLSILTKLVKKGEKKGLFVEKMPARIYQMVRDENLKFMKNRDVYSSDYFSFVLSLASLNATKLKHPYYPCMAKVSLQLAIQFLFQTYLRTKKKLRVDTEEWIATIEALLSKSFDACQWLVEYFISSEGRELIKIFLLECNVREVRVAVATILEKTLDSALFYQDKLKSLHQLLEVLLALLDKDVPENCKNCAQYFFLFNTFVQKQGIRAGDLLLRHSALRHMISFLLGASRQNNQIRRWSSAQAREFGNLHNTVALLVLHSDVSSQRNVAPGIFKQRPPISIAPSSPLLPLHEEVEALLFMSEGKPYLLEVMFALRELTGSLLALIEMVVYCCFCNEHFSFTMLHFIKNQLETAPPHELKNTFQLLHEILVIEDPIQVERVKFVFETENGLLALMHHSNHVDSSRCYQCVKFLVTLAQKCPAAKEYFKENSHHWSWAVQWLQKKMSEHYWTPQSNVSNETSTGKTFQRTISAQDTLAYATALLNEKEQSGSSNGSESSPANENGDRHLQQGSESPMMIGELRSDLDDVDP

With `O=C(CCl)N1CCN(C(=O)N2CCCCC2)CC1`, the “log2 ratio of Biotin-Ahx-Ub-VS probe labelling” value in the assay with USP19 was -0.943; with USP22 it was -0.465; in the assay with USP24, -1.28 (active); with USP25 it was -1.09 (active); with USP28 it was -1.23 (active).

(Values after the supplement of paper PMC11732987, “Enantioselective OTUD7B fragment discovery through chemoproteomics screening and high-throughput optimisation” (Communications Chemistry, 2025).)
